Data from PubChem BioAssay (Tox21).
Inconclusive results are not listed. The source made the active and inactive calls. Unless noted, calls come from the whole dose curve; as a rule, active = well fitted curve in the direction sought with a large enough effect in the repeat runs; inconclusive = weak or mixed curves; inactive = no such curve, though single readings can be large; an effect the other way counts as inactive or inconclusive.

Columns and labels:
[1] = Human pregnane X receptor (PXR) small molecule agonists, qHTS cell viability counter screen (AID 1346977); note: nearly all actives have a fitted effect of over 50% in size
In short: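 Same-well viability read: CellTiter-Fluor added after 23 hr compound exposure, fluorescence measured 1 hr later. Cells were PXR-Luc HepG2 seeded at 2,000/well in 5% charcoal-stripped FBS medium, rested 5 hr before dosing at 37 C.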

[2] = Caspase-3/7 induction in HepG2 cells by small molecules, qHTS assay (AID 1346978); note: nearly all actives have a fitted effect of over 15% in size
In short: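 Wild-type HepG2 cells, 2,000/well, settled 5 hr at 37 C and 5% CO2, then compound-treated for 17 hr; caspase-3/7 activity read by luminescent Caspase-Glo 3/7 after 30 min at room temperature.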

[3] = Caspase-3/7 induction in CHO-K1 cells by small molecules, qHTS cell viability counter screen (AID 1346979); note: nearly all actives have a fitted effect of over 35% in size; note: potency is the fitted concentration of half-maximal effect
In short: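 Cytotoxicity counter screen: CellTiter-Fluor added to compound-treated wild-type CHO-K1 cells at 16 h (37C, 5% CO2), fluorescence measured 1 h later; same wells as caspase-3/7 measurement.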

[4] = Caspase-3/7 induction in CHO-K1 cells by small molecules, qHTS assay (AID 1346980); note: nearly all actives have a fitted effect of over 15% in size
In short: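 Wild-type CHO-K1 cells exposed to compounds for 17hr at 37 C, 5% CO2. Caspase-3/7 activity then measured by Caspase-Glo 3/7 luminescence after 30min at room temperature.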

[5] = Caspase-3/7 induction in HepG2 cells by small molecules, qHTS cell viability counter screen (AID 1346981); note: series mostly up to about 92 µM; nearly all actives have a fitted effect of over 30% in size
In short: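 Viability determined by CellTiter-Fluor fluorescence in HepG2 wells also used for the luminescent Caspase-Glo 3/7 read. Compounds were present for 16 hr at 37 C, 5% CO2 before reagent addition.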

[6] = molecular target: Acetylcholinesterase (Homo sapiens) (UniProt P22303); experiment: Acetylcholinesterase (AChE) small molecule antagonists: enzyme-based qHTS assay (AID 1347397; calls by dose curve; note: nearly all actives have a fitted effect of over 55% in size); conditions: Potency: AChE enzyme activity inhibition
Chain of Acetylcholinesterase (Homo sapiens) (P22303 whole entry, looked up): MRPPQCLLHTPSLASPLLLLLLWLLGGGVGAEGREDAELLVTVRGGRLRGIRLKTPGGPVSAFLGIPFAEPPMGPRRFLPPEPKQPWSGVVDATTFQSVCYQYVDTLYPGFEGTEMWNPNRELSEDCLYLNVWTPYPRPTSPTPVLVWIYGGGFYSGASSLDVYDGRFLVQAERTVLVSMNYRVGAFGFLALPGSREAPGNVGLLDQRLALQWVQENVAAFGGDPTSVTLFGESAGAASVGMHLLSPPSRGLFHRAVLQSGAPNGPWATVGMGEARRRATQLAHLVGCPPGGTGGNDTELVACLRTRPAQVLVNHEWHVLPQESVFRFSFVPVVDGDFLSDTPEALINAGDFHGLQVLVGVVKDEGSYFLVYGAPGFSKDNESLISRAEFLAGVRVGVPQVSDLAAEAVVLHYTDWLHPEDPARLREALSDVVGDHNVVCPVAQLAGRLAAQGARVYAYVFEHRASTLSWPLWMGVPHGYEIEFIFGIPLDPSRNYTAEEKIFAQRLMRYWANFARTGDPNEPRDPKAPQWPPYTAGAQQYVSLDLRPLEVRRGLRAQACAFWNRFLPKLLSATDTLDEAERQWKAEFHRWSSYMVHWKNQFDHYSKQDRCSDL
In short: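 Enzyme inhibition was scored from DTNB-detected thiocholine formed by recombinant human AChE acting on acetylthiocholine. The 30 min compound preincubation and 10 min substrate reaction were both run at room temperature, with DMSO as vehicle control.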

[7] = molecular target: Acetylcholinesterase (Homo sapiens) (UniProt P22303); experiment: Acetylcholinesterase (AChE) small molecule antagonists: fluorescence cell-based qHTS assay (AID 1347398; calls by dose curve; note: nearly all actives have a fitted effect of over 50% in size); conditions: Potency: AChE activity
In short: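 Endogenous acetylcholinesterase of SH-SY5Y neuroblastoma cells is measured in situ. After overnight attachment and 30 min compound exposure, cells receive acetylthiocholine and Thiolite Green; fluorescence is read after 40 min at room temperature.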

[8] = molecular target: Acetylcholinesterase (Homo sapiens) (UniProt P22303); experiment: Acetylcholinesterase (AChE) small molecule antagonists: enzyme-based qHTS assay with human liver microsomes (AID 1347399; calls by dose curve; note: nearly all actives have a fitted effect of over 60% in size; note: potency is the fitted concentration of half-maximal effect); conditions: Potency: qHTS inhibition
In short: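 Recombinant human AChE (50 mU/mL in the enzyme mix) and human liver microsomes (0.25 mg/mL final) were preincubated with compound and NADPH (0.25 mg/mL final) for 30 min at 37 C. Acetylthiocholine/DTNB was then added; thiocholine was read colorimetrically after 10 min at room temperature.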

[9] = molecular target: Cytochrome P450 2D6 (Homo sapiens) (UniProt P10635); experiment: Cytochrome P450 Family 2 Subfamily D Member 6 (CYP2D6) small molecule antagonists: luciferase reporter qHTS assay (AID 1671196); note: nearly all actives have a fitted effect of over 50% in size; note: potency is the fitted concentration of half-maximal effect
Chain of Cytochrome P450 2D6 (Homo sapiens) (P10635 whole entry, looked up): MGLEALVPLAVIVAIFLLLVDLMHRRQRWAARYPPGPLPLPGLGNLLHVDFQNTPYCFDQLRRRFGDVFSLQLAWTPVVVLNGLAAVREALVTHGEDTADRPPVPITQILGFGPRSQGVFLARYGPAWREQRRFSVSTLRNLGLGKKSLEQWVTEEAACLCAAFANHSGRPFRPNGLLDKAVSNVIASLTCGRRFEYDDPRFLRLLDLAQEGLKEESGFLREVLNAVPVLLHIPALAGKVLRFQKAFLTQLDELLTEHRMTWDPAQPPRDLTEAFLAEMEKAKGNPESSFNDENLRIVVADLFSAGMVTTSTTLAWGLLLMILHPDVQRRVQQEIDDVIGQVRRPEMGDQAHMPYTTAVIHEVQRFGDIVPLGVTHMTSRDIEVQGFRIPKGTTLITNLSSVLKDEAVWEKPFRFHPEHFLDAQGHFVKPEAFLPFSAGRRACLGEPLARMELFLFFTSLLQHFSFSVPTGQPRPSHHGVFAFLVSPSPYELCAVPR
In short: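 Each well received CYP2D6 with its proluciferin substrate and chemical, sat 10 min, then got NADPH regeneration solution for 1 h at room temperature. Luminescence in RLU served as the activity measure.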

[10] = molecular target: Cytochrome P450 2C19 (Homo sapiens) (UniProt P33261); experiment: Cytochrome P450 Family 2 Subfamily C Member 19 (CYP2C19) small molecule antagonists: luciferase reporter qHTS assay (AID 1671197); note: nearly all actives have a fitted effect of over 65% in size; note: potency is the fitted concentration of half-maximal effect
Chain of Cytochrome P450 2C19 (Homo sapiens) (P33261 whole entry, looked up): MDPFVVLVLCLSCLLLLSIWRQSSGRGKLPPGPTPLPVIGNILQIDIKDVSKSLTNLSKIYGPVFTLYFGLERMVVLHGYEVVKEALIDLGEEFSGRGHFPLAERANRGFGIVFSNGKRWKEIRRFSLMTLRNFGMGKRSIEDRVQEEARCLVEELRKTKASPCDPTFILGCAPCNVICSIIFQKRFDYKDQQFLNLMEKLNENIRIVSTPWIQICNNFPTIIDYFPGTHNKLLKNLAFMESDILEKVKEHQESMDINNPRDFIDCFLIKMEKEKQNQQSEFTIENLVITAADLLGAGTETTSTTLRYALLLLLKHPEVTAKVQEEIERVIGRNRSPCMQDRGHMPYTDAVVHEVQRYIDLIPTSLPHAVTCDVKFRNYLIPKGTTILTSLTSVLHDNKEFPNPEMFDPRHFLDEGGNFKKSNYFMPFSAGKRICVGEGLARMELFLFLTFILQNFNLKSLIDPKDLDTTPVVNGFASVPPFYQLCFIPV
In short: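 Light output is proportional to CYP2C19 activity: proluciferin substrate is converted to luciferin, then detected by a luciferin detection reagent that also stops the 1 h, 37C NADPH-driven reaction. Ketoconazole serves as positive control.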

[11] = molecular target: Cytochrome P450 2C9 (Homo sapiens) (UniProt P11712); experiment: Cytochrome P450 Family 2 Subfamily C Member 9 (CYP2C9) small molecule antagonists: luciferase reporter qHTS assay (AID 1671198); note: nearly all actives have a fitted effect of over 50% in size; note: potency is the fitted concentration of half-maximal effect
Chain of Cytochrome P450 2C9 (Homo sapiens) (P11712 whole entry, looked up): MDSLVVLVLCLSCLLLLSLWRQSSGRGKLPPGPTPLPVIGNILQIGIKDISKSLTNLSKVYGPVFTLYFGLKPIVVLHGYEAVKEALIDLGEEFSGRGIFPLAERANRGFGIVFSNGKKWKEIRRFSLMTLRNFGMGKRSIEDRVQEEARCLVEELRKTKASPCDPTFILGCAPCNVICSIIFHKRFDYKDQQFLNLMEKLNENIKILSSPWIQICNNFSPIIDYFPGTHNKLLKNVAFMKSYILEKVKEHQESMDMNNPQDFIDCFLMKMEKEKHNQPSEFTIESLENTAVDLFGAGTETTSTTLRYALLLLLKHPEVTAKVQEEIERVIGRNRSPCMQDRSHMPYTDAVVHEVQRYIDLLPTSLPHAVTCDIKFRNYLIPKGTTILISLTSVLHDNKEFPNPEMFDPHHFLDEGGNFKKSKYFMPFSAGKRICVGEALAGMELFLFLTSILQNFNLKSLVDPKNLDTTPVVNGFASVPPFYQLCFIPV
In short: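 P450-Glo proluciferin substrate with CYP2C9 enzyme; 10 min RT preincubation, then NADPH regeneration 1 h at 37C; luciferin detection reagent 20 min RT, luminescence in relative luminescence units.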

[12] = molecular target: Cytochrome P450 1A2 (Homo sapiens) (UniProt P05177); experiment: Cytochrome P450 Family 1 Subfamily A Member 2 (CYP1A2) small molecule antagonists: luciferase reporter qHTS assay (AID 1671199); note: nearly all actives have a fitted effect of over 50% in size; note: potency is the fitted concentration of half-maximal effect
Chain of Cytochrome P450 1A2 (Homo sapiens) (P05177 whole entry, looked up): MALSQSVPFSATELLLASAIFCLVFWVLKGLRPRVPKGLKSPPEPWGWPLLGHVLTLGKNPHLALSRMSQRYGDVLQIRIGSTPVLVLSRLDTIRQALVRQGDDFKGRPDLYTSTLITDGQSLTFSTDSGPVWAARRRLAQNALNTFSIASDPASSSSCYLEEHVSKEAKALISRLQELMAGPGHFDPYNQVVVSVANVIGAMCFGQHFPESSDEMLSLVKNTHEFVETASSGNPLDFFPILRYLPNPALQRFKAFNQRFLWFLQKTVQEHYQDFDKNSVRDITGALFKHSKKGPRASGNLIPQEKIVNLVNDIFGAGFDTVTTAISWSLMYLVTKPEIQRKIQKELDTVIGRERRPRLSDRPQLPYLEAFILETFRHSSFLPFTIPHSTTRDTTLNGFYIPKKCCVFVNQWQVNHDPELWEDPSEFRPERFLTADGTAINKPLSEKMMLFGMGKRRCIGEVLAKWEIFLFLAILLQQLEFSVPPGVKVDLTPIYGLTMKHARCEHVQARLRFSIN
In short: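 Enzymatic CYP1A2 assay, human, luminescent: 10 min compound–enzyme–substrate preincubation, 1 h NADPH-dependent turnover, 20 min detection step, room temperature throughout. Reduced light indicates lower CYP1A2 activity.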

[13] = molecular target: Voltage-gated inwardly rectifying potassium channel KCNH2 (Homo sapiens) (UniProt Q12809); experiment: Human Ether-a-go-go-Related Gene (hERG) channel small molecule antagonists: fluorescence cell-based qHTS assay (AID 1671200)
Chain of Voltage-gated inwardly rectifying potassium channel KCNH2 (Homo sapiens) (Q12809 whole entry, looked up): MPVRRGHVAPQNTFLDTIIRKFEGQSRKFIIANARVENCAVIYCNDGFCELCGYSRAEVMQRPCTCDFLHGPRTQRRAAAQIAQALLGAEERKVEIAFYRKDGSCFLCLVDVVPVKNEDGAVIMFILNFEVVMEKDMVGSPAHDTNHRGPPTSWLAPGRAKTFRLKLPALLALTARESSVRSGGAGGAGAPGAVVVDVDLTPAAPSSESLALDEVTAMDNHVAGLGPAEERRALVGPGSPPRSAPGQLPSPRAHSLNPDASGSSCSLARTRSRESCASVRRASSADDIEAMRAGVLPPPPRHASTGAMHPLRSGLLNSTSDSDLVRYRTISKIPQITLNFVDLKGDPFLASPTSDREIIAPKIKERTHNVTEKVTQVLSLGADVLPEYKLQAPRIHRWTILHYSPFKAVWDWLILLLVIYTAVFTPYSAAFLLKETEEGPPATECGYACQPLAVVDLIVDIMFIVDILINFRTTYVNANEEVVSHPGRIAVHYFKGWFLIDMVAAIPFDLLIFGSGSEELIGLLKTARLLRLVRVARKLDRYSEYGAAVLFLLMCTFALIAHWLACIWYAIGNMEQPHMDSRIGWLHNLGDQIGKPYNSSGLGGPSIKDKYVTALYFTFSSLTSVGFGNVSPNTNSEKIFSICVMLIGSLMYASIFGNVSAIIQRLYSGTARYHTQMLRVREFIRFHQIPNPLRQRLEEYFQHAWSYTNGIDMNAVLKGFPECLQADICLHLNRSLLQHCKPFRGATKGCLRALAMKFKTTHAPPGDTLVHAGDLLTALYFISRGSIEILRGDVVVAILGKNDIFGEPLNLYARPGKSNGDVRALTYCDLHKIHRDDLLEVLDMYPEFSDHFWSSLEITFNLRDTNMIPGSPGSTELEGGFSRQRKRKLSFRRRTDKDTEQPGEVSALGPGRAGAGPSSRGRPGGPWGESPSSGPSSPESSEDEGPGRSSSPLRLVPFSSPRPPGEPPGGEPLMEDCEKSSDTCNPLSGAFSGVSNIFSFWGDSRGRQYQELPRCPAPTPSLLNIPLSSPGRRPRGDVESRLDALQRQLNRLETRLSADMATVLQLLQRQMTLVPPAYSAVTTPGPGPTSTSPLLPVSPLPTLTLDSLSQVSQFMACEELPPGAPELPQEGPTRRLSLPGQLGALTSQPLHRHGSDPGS
In short: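 Thallium flux as potassium surrogate: FluxOR II dye loaded 1 h at room temperature into hERG-expressing U2OS cells, then stimulus buffer added after 10 min. Kinetic 480 nm excitation/540 nm emission read, 2 min.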

[14] = molecular target: Cytochrome P450 3A4 (Homo sapiens) (UniProt P08684); experiment: Cytochrome P450 Family 3 Subfamily A Member 4 (CYP3A4) small molecule antagonists: luciferase reporter qHTS assay (AID 1671201); note: nearly all actives have a fitted effect of over 50% in size; note: potency is the fitted concentration of half-maximal effect
Chain of Cytochrome P450 3A4 (Homo sapiens) (P08684 whole entry, looked up): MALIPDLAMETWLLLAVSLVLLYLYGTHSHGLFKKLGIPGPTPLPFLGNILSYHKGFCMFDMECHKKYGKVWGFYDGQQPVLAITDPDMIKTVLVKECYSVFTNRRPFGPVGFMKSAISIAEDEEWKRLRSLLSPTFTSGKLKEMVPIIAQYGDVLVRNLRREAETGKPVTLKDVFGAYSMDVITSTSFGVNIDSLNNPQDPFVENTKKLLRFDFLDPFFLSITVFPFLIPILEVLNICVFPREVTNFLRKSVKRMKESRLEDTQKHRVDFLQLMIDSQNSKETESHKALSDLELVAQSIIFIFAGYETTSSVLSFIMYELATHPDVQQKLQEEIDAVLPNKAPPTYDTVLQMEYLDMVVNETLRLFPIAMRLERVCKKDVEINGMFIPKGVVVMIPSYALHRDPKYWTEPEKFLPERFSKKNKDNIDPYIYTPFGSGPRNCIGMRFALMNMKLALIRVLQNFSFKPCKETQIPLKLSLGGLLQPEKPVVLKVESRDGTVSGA
In short: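 Recombinant human CYP3A4 converts a proluciferin substrate to luciferin over 1 h at room temperature after NADPH regeneration solution is added (compound preincubated 10 min); detection reagent stops reaction, luminescence read 20 min later as relative units.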

[15] = molecular target: Acetylcholinesterase (Homo sapiens) (UniProt P22303); experiment: Acetylcholinesterase (AChE) small molecule antagonists: colormetric cell-based qHTS assay (AID 1347395; calls by dose curve; note: nearly all actives have a fitted effect of over 30% in size)
In short: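 Colorimetric readout: DTNB quantifies thiocholine from acetylthiocholine hydrolysed by endogenous AChE of SH-SY5Y cells (2,000/well, plated overnight). Compound pretreatment 30 min, substrate incubation 90 min, both 37 C.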

[16] = molecular target: Nuclear receptor subfamily 1 group I member 2 (Homo sapiens) (UniProt O75469); experiment: Human pregnane X receptor (PXR) small molecule agonists, qHTS assay (AID 1346982); note: nearly all actives have a fitted effect of over 35% in size
Chain of Nuclear receptor subfamily 1 group I member 2 (Homo sapiens) (O75469 whole entry, looked up): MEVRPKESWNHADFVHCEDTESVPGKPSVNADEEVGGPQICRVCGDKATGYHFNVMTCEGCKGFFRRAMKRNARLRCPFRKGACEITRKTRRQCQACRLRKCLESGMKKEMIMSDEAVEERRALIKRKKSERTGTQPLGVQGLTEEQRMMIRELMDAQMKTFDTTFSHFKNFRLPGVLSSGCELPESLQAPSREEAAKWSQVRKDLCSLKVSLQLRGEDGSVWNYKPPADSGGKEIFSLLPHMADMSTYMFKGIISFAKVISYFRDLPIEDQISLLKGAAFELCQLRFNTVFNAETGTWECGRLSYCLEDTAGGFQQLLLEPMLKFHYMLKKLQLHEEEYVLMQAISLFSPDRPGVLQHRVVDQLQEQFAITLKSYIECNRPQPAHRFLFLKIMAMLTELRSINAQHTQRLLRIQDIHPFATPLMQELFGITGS
In short: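 Compound-induced hPXR transactivation of a CYP3A4 luciferase reporter was scored in HepG2 PXR-Luc cells over 24 hr at 37 C, 5% CO2, by luminescence.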

[17] = molecular target: Nuclear receptor subfamily 1 group I member 2 (Rattus norvegicus) (UniProt Q9R1A7); experiment: Rat pregnane X receptor (rPXR) activation by small molecules, qHTS assay (AID 1346983); conditions: rPXR luciferase reporter cells, One-Glo luminescence, 24 h; max activation: stronger effect = higher value; note: nearly all actives have a fitted effect of over 20% in size
In short: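 Cell-based rPXR activation assay: rPXR cells, 2,000 per well, rested 5hr at 37 C, then exposed to compounds in DMSO for 24 hr at 37 C. Luciferase activity read by One-Glo luminescence after 30 min at room temperature.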
% is set by controls: 0 for no effect and ±100 for the full control effect.

COP(N)(=S)Oc1ccccc1C(=O)OC(C)C (centres undefined)
active: Potency [8] 2.83 µM | Potency [9] 31.7 µM | Potency [10] 0.178 µM | Potency [11] 6.33 µM | Potency [12] 2 µM | Potency [14] 2 µM
inactive: Potency [1] | Potency [2] | Potency [3] | Potency [4] | Potency [5] | Potency [6] | Potency [7] | Potency [13]

C=CC1CC=CCC1 (centres undefined)
inactive: Potency [1] | Potency [2] | Potency [3] | Potency [4] | Potency [5] | Potency [15] | Potency [6] | Potency [7] | Potency [8] | Potency [9] | Potency [10] | Potency [11] | Potency [13]

CC(C)CP(=S)(S)CC(C)C
inactive: Potency [1] | Potency [2] | Potency [16] | Potency [15] | Potency [6] | Potency [7] | Potency [8] | Potency [12] | Potency [13]
active: Potency [3] 48.6 µM | Potency [10] 56.4 µM | Potency [11] 31.7 µM | Potency [14] 35.6 µM

O=C(N[C@H]1CN2CCC1CC2)c1cc2ccoc2cn1
active: Potency [9] 28.3 µM
inactive: Potency [1] | Potency [2] | Potency [3] | Potency [4] | Potency [5] | Potency [16] | Potency [6] | Potency [8] | Potency [10] | Potency [12] | Potency [13] | Potency [14]

O=P(O)(Oc1ccccc1)Oc1ccccc1
inactive: Potency [1] | Potency [2] | Potency [3] | Potency [4] | Potency [16] | Potency [15] | Potency [6] | Potency [7] | Potency [8] | Potency [9] | Potency [12] | Potency [13] | Potency [14]
active: Potency [11] 39.9 µM

Cc1cc(C)nc(Nc2ccccc2)n1
active: Potency [10] 79.6 µM | Potency [12] 6.33 µM
inactive: Potency [1] | Potency [2] | Potency [3] | Potency [4] | Potency [5] | Potency [15] | Potency [6] | Potency [7] | Potency [8] | Potency [9] | Potency [13]

CN1CCN(C(=O)O[C@H]2c3nccnc3C(=O)N2c2ccc(Cl)cn2)CC1
inactive: Potency [1] | Potency [2] | Potency [3] | Potency [4] | Potency [5] | max activation [17] 2% | Potency [15] | Potency [6] | Potency [7] | Potency [8] | Potency [9] | Potency [10] | Potency [11] | Potency [13]

CCc1cc2c(s1)-n1c(C)nnc1CN=C2c1ccccc1Cl
inactive: Potency [1] | Potency [2] | Potency [3] | Potency [4] | Potency [5] | Potency [15] | Potency [6] | Potency [7] | Potency [8] | Potency [9] | Potency [10] | Potency [11] | Potency [12] | Potency [13] | Potency [14]

NC(=O)O
inactive: Potency [1] | Potency [2] | Potency [3] | Potency [4] | Potency [16] | Potency [15] | Potency [6] | Potency [7] | Potency [8] | Potency [9] | Potency [10] | Potency [11] | Potency [12] | Potency [13] | Potency [14]
